{
  "source": "PubChem BioAssay AID1745849",
  "about": "(National Center for Advancing Translational Sciences (NCATS), 2022)",
  "note": "The campaign covered roughly 2,100 compounds. About 320 (15%) were called active. Inconclusive results (about 52%) are left out. Some of the results follow. Unmarked numbers belong to inactive results. Calls follow the shape of the dose curve; as a rule, active = well fitted cell-killing curve with a large enough effect; inconclusive = small, poorly fitted or top-dose-only effect, or effect the other way; inactive = flat fitted curve, though single readings scatter. % is scaled to controls: 0 for no effect and ±100 for the full control effect; potency is read from the fitted curve at half-maximal effect.",
  "data": [
    {"assay": "Viability Counterscreen for CMV-Luciferase Assay of Inhibitors of ATXN expression; also: nearly all actives have a fitted effect of over 55% in size", "details": "HEK-293 CMV-luciferase cells viability, protease fluorescence, 24 h; activity change, negative = cytotoxicity: at the top concentration", "procedure,_shortened": "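Fluorescence from cleaved Gly-Phe-AFC (25 uM final, 30 min, ex 405/em 540 nm) reported viability, and the luciferase signal of the same CMV-reporter HEK-293 wells was read 5 min after SteadyGlo addition. Dosing lasted 24 hr.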", "values": [
      {"smiles": "Cc1ncc(CO)c(/C=N/NC(=O)c2cccc(S(=O)(=O)N3CCCC3)c2)c1O", "activity change, negative = cytotoxicity": "29.5% [at 57.5 µM]"},
      {"smiles": "CCN(CC)C(=O)C1=C(C)N(CCC2=CCCCC2)C(=O)C(CC(=O)NC(c2ccccc2)c2ccccc2)C1", "note": "(stereo not given)", "activity change, negative = cytotoxicity": "-26.1%"},
      {"smiles": "COc1cc(N)ccc1Nc1c2ccccc2nc2ccccc12", "Potency": "14.1 µM (active)"},
      {"smiles": "Cc1c(N/N=C(\\C#N)C(=O)c2ccccc2)c(=O)n(-c2ccccc2)n1C", "Potency": "11.2 µM (active)"},
      {"smiles": "O=C(N/N=C1\\CCCc2c1[nH]c1ccc(Cl)cc21)c1ccncc1", "activity change, negative = cytotoxicity": "8.93% [at 57.5 µM]"},
      {"smiles": "Cc1ccc2c(CC(=O)NNC(=O)c3ccccc3O)coc2c1", "activity change, negative = cytotoxicity": "-9.69%"},
      {"smiles": "CCn1ccnc1CN1CCCC(C(=O)c2ccc3cc(OC)ccc3c2)C1", "note": "(stereo not given)", "activity change, negative = cytotoxicity": "4.36%"},
      {"smiles": "Cc1ccc2nc(SCc3ccc([N+](=O)[O-])cc3)[nH]c2c1", "activity change, negative = cytotoxicity": "-7.46%"},
      {"smiles": "O=C1C=C(Nc2ccccc2O)c2ccccc2C1=O", "Potency": "20 µM (active)"},
      {"smiles": "Cc1[nH]n2c(=O)cc(C(C)(C)C)nc2c1-c1ccccc1", "Potency": "11.2 µM (active)"},
      {"smiles": "COc1ccc(C(=O)NC(=C(Cl)Cl)S(=O)(=O)c2ccc(C)cc2)cc1", "activity change, negative = cytotoxicity": "-28.4%"},
      {"smiles": "Cc1cc(C)n(-c2ccc(C(=O)N3CCN(S(=O)(=O)c4cccc(Br)c4)CC3)cc2)n1", "activity change, negative = cytotoxicity": "3.92%"},
      {"smiles": "CNc1ccccc1C(=O)OC(C)C(=O)Nc1ccc(Cl)cn1", "note": "(stereo not given)", "activity change, negative = cytotoxicity": "-0.359%"},
      {"smiles": "COc1ccccc1CNc1nc(NCc2ccc(NC(C)=O)cc2)c2sccc2n1", "activity change, negative = cytotoxicity": "-1.81%"},
      {"smiles": "COc1ccccc1NS(=O)(=O)c1cccc(C(=O)N/N=C/c2ccc([N+](=O)[O-])o2)c1", "Potency": "10 µM (active)"},
      {"smiles": "c1ccc(-c2cc3c(N4CCN(c5ccccc5)CC4)ncnc3s2)cc1", "activity change, negative = cytotoxicity": "-24.3% [at 57.5 µM]"},
      {"smiles": "CC(SC(C)C(=O)NN=Cc1cccc(Cl)c1)C(=O)NN=Cc1cccc(Cl)c1", "note": "(stereo not given)", "activity change, negative = cytotoxicity": "-17.2%"},
      {"smiles": "COc1cccc(C2CC(c3c(-c4ccccc4)c4cc(Cl)ccc4[nH]c3=O)=NN2S(C)(=O)=O)c1OC", "note": "(stereo not given)", "activity change, negative = cytotoxicity": "-22.3%"},
      {"smiles": "CC(C)(C)c1ccc(Oc2ccc(N)cc2)cc1", "activity change, negative = cytotoxicity": "-10.3% [at 57.5 µM]"},
      {"smiles": "O=C(/C=C/NNC(=O)c1ccccc1)c1ccc([N+](=O)[O-])cc1", "Potency": "12.6 µM (active)"},
      {"smiles": "Cc1ccc(NC(=O)COc2ccc(Br)cc2CO)cc1S(=O)(=O)N1CCOCC1", "activity change, negative = cytotoxicity": "-29.7% [at 57.5 µM]"},
      {"smiles": "Cc1cc(C(=O)N/N=C/c2cc(Br)ccc2OC(=O)c2ccccc2)n[nH]1", "activity change, negative = cytotoxicity": "-6.81%"},
      {"smiles": "O=C(Nc1ccc(NC(=O)c2cccs2)cc1)c1ccc2c(c1)OCO2", "activity change, negative = cytotoxicity": "-1.89%"},
      {"smiles": "CCc1ccc(C(O)c2ncc(-c3cccc(C(F)(F)F)c3)[nH]2)cc1", "note": "(stereo not given)", "activity change, negative = cytotoxicity": "-1.52% [at 57.5 µM]"},
      {"smiles": "COc1ccccc1/C=C/C(=O)OCC(=O)Nc1ccc(Cl)cn1", "activity change, negative = cytotoxicity": "-27.1% [at 57.5 µM]"},
      {"smiles": "O=C(N/N=C/c1cc(Cl)cc([N+](=O)[O-])c1O)c1cccc(S(=O)(=O)N2CCOCC2)c1", "activity change, negative = cytotoxicity": "-29.7%"},
      {"smiles": "O=C(C(Br)=Cc1ccccc1)c1ccccc1", "Potency": "7.94 µM (active)"},
      {"smiles": "Cn1c(S(=O)(=O)c2ccc([N+](=O)[O-])cc2)nc(Br)c1Br", "activity change, negative = cytotoxicity": "-1.8%"},
      {"smiles": "Nc1ccc2c(c1)OC1(CCCC1)O2", "activity change, negative = cytotoxicity": "-18%"},
      {"smiles": "O=C(Nc1nonc1-c1ccc(Cl)cc1)c1ccccc1", "activity change, negative = cytotoxicity": "-28.7% [at 57.5 µM]"},
      {"smiles": "O=C(CNS(=O)(=O)c1ccc([N+](=O)[O-])cc1)N/N=C/c1ccc(O)cc1O", "activity change, negative = cytotoxicity": "-26.6%"},
      {"smiles": "Cc1cc(Br)ccc1NC(=O)c1cnc(N2CCN(c3ccccn3)CC2)c2ccccc12", "activity change, negative = cytotoxicity": "-2.71%"},
      {"smiles": "COc1ccc(N2CCN(c3ccnc4cc(Cl)ccc34)CC2)cc1", "activity change, negative = cytotoxicity": "1.26%"},
      {"smiles": "O=C(NC(Nc1nc2ccc([N+](=O)[O-])cc2s1)(C(F)(F)F)C(F)(F)F)c1ccccc1", "Potency": "0.562 µM (active)"},
      {"smiles": "CN(C)CCC(c1ccc(Br)cc1)c1ccccn1", "note": "(stereo not given)", "activity change, negative = cytotoxicity": "-13.2% [at 57.5 µM]"},
      {"smiles": "O=C(Nc1cnn(C23CC4CC(CC(C4)C2)C3)c1)c1cnn2c(C(F)(F)F)cc(-c3ccco3)nc12", "Potency": "12.6 µM (active)"},
      {"smiles": "O=C(CNC(=O)c1cccc(F)c1)N/N=C/c1cc(Br)ccc1OC(=O)/C=C/c1ccco1", "activity change, negative = cytotoxicity": "13.1% [at 57.5 µM]"},
      {"smiles": "COCC(=O)OC/C(O)=C(\\C#N)c1nc2ccccc2[nH]1", "activity change, negative = cytotoxicity": "9.99%"},
      {"smiles": "CCOc1ccc(/C=C/[N+](=O)[O-])c2ccccc12", "Potency": "20 µM (active)"},
      {"smiles": "CN(C)CCNc1ncnc2c1sc1nc(N3CCOCC3)c3c(c12)CC(C)(C)SC3", "Potency": "17.8 µM (active)"},
      {"smiles": "COc1cccc(S(=O)(=O)NCc2ccc(C(=O)Nc3cccc(Cl)c3)cc2)c1", "Potency": "15.8 µM (active)"},
      {"smiles": "CCc1ccc(N(CC)C(=O)c2ccc3c(Cl)c4c(nc3c2)CCC4)cc1", "activity change, negative = cytotoxicity": "-27.5%"},
      {"smiles": "COc1ccc(NS(=O)(=O)c2ccc(C(=O)Nc3c(C)n(C)n(-c4ccccc4)c3=O)cc2)cc1", "activity change, negative = cytotoxicity": "6.71%"},
      {"smiles": "C=CCOC(=O)C1=C[C@@H](c2ccc3c(c2)OCO3)C[C@@H](OCCCCO)O1", "activity change, negative = cytotoxicity": "-10.7% [at 57.5 µM]"},
      {"smiles": "Clc1ccc(-c2cc(C3CCNCC3)[nH]n2)c(Cl)c1", "activity change, negative = cytotoxicity": "26.4% [at 57.5 µM]"},
      {"smiles": "O=C(Nc1cccc(Cl)c1)c1ccc2c(c1)SC1=NS(=O)(=O)CCN12", "activity change, negative = cytotoxicity": "-19.6%"},
      {"smiles": "COc1ccccc1-n1c(-c2ccccc2)c[n+]2c1CCc1ccccc1-2", "Potency": "10 µM (active)"},
      {"smiles": "Cc1ccc(OCC(O)Cn2c(=N)n(CCN3CCCCC3)c3ccccc32)cc1", "note": "(stereo not given)", "activity change, negative = cytotoxicity": "-17.3% [at 57.5 µM]"},
      {"smiles": "Cc1cc(C)nc(NNS(=O)(=O)c2ccc(F)c(Cl)c2)n1", "activity change, negative = cytotoxicity": "-11.6%"},
      {"smiles": "CC(C)C(=O)Nc1ccc(C(=O)N/N=C/c2cc(Br)cc(Br)c2O)cc1", "activity change, negative = cytotoxicity": "17.3% [at 57.5 µM]"}
    ]}
  ]
}
